Reference: ChEMBL document CHEMBL2218924, “A broad activity screen in support of a chemogenomic map for kinase signalling research and drug discovery” (Biochem J, 2013)

The compounds below were run against Proto-oncogene tyrosine-protein kinase receptor Ret (Homo sapiens) (UniProt P07949). Conditions: at 1 µM.
Sequence of Proto-oncogene tyrosine-protein kinase receptor Ret (Homo sapiens) (P07949 whole entry): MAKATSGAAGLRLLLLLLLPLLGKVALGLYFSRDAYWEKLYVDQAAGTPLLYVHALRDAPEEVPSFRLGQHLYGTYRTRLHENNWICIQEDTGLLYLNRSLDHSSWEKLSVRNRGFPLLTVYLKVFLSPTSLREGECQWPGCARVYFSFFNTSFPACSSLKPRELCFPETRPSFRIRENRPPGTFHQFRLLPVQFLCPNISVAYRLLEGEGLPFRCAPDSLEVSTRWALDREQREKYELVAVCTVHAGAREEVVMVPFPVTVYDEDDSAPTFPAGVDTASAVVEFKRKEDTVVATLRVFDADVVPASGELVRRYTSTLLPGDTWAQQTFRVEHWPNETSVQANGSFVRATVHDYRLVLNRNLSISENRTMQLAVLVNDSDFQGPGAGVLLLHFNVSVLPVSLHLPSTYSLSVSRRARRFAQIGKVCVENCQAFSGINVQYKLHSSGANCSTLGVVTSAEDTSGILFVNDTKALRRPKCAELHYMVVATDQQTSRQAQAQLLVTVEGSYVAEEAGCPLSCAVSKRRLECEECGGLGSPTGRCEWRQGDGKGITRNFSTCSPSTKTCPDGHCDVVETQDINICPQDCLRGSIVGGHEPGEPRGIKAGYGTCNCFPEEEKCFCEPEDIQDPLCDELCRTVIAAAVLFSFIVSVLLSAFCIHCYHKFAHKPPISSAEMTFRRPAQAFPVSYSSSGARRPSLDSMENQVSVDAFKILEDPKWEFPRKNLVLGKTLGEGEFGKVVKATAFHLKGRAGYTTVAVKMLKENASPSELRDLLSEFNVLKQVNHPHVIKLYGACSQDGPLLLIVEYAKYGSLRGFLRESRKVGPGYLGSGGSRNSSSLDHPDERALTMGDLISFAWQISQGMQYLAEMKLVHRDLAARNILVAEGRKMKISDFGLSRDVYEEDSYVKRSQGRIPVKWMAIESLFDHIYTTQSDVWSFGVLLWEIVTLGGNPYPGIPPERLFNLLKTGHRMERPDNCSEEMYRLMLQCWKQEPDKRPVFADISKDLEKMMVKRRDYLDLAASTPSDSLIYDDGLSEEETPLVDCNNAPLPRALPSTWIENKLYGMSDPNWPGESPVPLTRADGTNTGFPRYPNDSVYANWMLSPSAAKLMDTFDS

Compound	residual activity [%]
CCC(=O)Nc1ccc2ncnc(Nc3cccc(Br)c3)c2c1	86
Cc1nc2cc3nc(-c4cccs4)cnc3cc2n1C	65
O=C1c2ccccc2-[n+]2ccc3c([nH]c4ccccc43)c21	89
Cc1ccc(S(=O)(=O)/C=C/C#N)cc1	115
N#Cc1cnc2cnc(NCc3cccnc3)cc2c1Nc1ccc(F)c(Cl)c1	88
CC(=O)O/N=C1\C(=C2\C(=O)Nc3cc(Br)ccc32)Nc2ccccc21	6
CO[C@H]1C[C@@H]2CC[C@@H](C)[C@@](O)(O2)C(=O)C(=O)N2CCCC[C@H]2C(=O)O[C@H]([C@H](C)C[C@@H]2CC[C@@H](O)[C@H](OC)C2)CC(=O)[C@H](C)/C=C(\C)[C@@H](O)[C@@H](OC)C(=O)[C@H](C)C[C@H](C)/C=C/C=C/C=C/1C	102
O=C1NC(=O)/C(=C/c2ccc3c(c2)OC(F)(F)O3)S1	91
CCN(CC)CCCCN1c2ccccc2Oc2ccc(Cl)cc21	108
O=C(Nc1cccc(Nc2cc(Nc3cccc(C(F)(F)F)c3)ncn2)c1)C1CC1	89
Cc1ccc(NC2=CC(=O)c3sc(C)nc3C2=O)cc1	109
COc1ccc(CNc2nc(N(CCO)CCO)nc3c2ncn3C(C)C)cc1	108
Oc1ccc(-c2nc(-c3ccc(F)cc3)c(-c3ccncc3)[nH]2)cc1	101
CC[n+]1c(/C=C/N(C)c2ccccc2)n(-c2ccccc2)c2ccc(-c3nc4ccccc4s3)cc21	96
O=Nc1c(-c2c(O)[nH]c3ccccc23)[nH]c2ccccc12	1
Nc1ccc2ncnc(NCCc3ccc(Oc4ccccc4)cc3)c2c1	76
O=c1c2ccccc2[nH]c(=S)n1CCN1CCC(=C(c2ccc(F)cc2)c2ccc(F)cc2)CC1	104
CC(C)n1cnc2c(NCc3ccccc3)nc(NCCCO)nc21	96

Compound	residual activity [%]
Cc1cc2ncc(-c3ccccc3)nc2cc1C	96
O=c1cc(-c2cccc3c2Sc2ccccc2S3)oc(N2CCOCC2)c1	102
Cc1nc(-c2ccccc2)c(-c2ccncc2)o1	11
CNc1cc2c(Nc3cccc(Br)c3)ncnc2cn1	67
Nc1n[nH]c2nnc(-c3c(-c4ccccc4)nn4ccccc34)cc12	108
CC(=O)c1ccc(N2CCOCC2)cc1O	99
Cc1cncc2cccc(S(=O)(=O)N3CCCN(C(=O)CN)C[C@H]3C)c12	91
O=C1NC(=O)/C(=C\c2ccc3nccnc3c2)S1	98
COc1cc2ncnc(Nc3ccc(O)c(Br)c3)c2cc1OC	23
CCOc1cc2ncnc(Nc3cccc(Br)c3)c2cc1OCC	30
Nc1cccc(-c2cc3c(Oc4cccc(O)c4)ncnc3[nH]2)c1	2
Nc1nc(Nc2ccc(S(N)(=O)=O)cc2)nn1C(=S)Nc1c(F)cccc1F	2
NC(=O)c1ccc2[nH]c(-c3ccc(Oc4ccc(Cl)cc4)cc3)nc2c1	105
O=C1Nc2cc(Br)ccc2/C1=C1/Nc2ccccc2/C1=N\O	1
Oc1ccc(Nc2nc(-c3ccc(Cl)cc3)cs2)cc1	97
COc1cc2ncnc(Nc3ccc(Oc4ccccc4)cc3)c2cc1OC	25
c1ccc(-c2n[nH]c3c2oc2ccccc23)cc1	74
